# PubChem BioAssay
# The source made the active and inactive calls.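 Rule for the calls, unless noted: active = NADPH fluorescence slope more negative than the mean of all samples by about 3 SD, 99.7% confidence; inactive = the rest.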
# Molecular target: Voltage-gated potassium channel subunit beta-2 (Rattus norvegicus) (UniProt P62483)
# Assay: KvBeta enzyme negative modulators, primary screen, biochemical, NADPH fluorescence (AID 622;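 active = fluorescence slope higher than the sample average by over 3 SD, cut at about -0.22 in these data, passing the limit was not always enough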;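 note: slope of raw intensity against log time taken from 70 to 1610 s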)
# Settings: recombinant KvBeta, 4-cyanobenzaldehyde reduction, at 10 µM, active compounds read high
# Voltage-gated potassium channel subunit beta-2 (Rattus norvegicus), sequence (P62483 whole entry, looked up): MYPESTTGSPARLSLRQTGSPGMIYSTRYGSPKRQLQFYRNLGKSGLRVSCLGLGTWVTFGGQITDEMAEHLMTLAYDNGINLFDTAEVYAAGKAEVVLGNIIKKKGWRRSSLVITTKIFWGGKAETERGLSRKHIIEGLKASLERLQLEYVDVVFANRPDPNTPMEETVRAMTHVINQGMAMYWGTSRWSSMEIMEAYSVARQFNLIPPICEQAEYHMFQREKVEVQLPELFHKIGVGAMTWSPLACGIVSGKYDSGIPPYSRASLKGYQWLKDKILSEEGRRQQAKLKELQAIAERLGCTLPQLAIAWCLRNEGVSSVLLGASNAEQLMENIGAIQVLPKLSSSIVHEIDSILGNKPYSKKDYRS
row,Structure (SMILES),fluorescence slope
1,O=C(c1ccc(=O)oc1)N1CCN(c2ccc(F)cc2)CC1,-0.364 (inactive)
2,CC(C)(C)C1=Nn2c(nnc2-c2ccco2)SC1,-0.423 (inactive)
3,COc1cc(OC)cc(C(=O)N2CCC(N3CCCCCC3)CC2)c1,-0.337 (inactive)
4,COc1cc(=O)n2c(-c3ccccc3)csc2n1,-0.465 (inactive)
5,COc1ccccc1OCC(=O)Nc1ccc(S(=O)(=O)Nc2cc(C)nc(C)n2)cc1,-0.303 (inactive)
6,COCCCNC(=O)c1c(N)n(/N=C/c2cccs2)c2nc3ccccc3nc12,-0.266 (inactive)
7,CCOC(=O)CNS(=O)(=O)c1cc(-c2nn(C)c(=O)c3ccccc23)ccc1C,-0.385 (inactive)
8,N#CC1=C(SCc2ccccc2)NC2=C(C(=O)CCC2)C1c1ccc2c(c1)OCO2 (stereo not drawn),-0.525 (inactive)
9,CCOC(=O)c1[nH]c2cc3c(cc2c1NC(=O)CN1CCc2ccccc2C1)OCO3,-0.248 (inactive)
10,CCOC(=O)c1ccc(NC(=O)CCC(CC)C(=O)O)cc1 (stereo not drawn),-0.349 (inactive)
11,CCOC(=O)CSc1nc2ccccc2c(=O)n1C,-0.523 (inactive)
12,CC(O)Cn1ccccc1=N (stereo not drawn),-0.293 (inactive)
13,CC1CN(C2CCN(S(=O)(=O)Cc3ccccc3)CC2)CC(C)O1 (stereo not drawn),-0.391 (inactive)
14,CN1CCN(c2ncnc3c2[nH]c2ccc(F)cc23)CC1,-0.382 (inactive)
15,COc1cc(-c2nn3c(C4CCCCC4)nnc3s2)cc(OC)c1OC,-0.479 (inactive)
16,O=C1OC(Nc2ccc(Br)cn2)c2ccccc21 (stereo not drawn),-0.44 (inactive)
17,Cc1nnc2n(Cc3ccccc3)c(=O)c3c4c(sc3n12)CN(Cc1ccccc1)CC4,-0.423 (inactive)
18,O=C(O)C(Cc1c[nH]c2ccccc12)NS(=O)(=O)c1cccc2nsnc12 (stereo not drawn),-0.487 (inactive)
19,Cc1ccc(C(=O)C2=C(O)C(=O)N(c3ncccn3)C2c2ccc(Cl)cc2)o1 (stereo not drawn),-0.331 (inactive)
20,CC(=O)C1(C)OC(N)=C(C#N)C(c2ccccc2)C1(C#N)C#N (stereo not drawn),-0.377 (inactive)

row,Structure (SMILES),fluorescence slope
1,CCCCOc1ccccc1/C=c1/sc2nc(-c3oc4ccccc4c3C)nn2c1=O,-0.325 (inactive)
2,CCCOc1ccc(/C(O)=C2/C(=O)C(=O)N(CCN(C)C)C2c2ccncc2)cc1 (stereo not drawn),-0.418 (inactive)
3,Cc1onc(-c2ccccc2Cl)c1C(=O)N1CCN(c2nc3ccccc3s2)CC1,-0.417 (inactive)
4,COc1ccc2oc(=O)c(-c3nc(C)cs3)cc2c1,-0.302 (inactive)
5,CCOC(=O)CSc1nc(NC#N)nc(N(CC)CC)n1,-0.51 (inactive)
6,CCOc1ccc(/C(O)=C2/C(=O)C(=O)N(CCN(C)C)C2c2ccccc2)cc1Cl (stereo not drawn),-0.502 (inactive)
7,CCCCOC(=O)Nc1ccc(S(=O)(=O)Nc2nc(C)cc(C)n2)cc1,-0.439 (inactive)
8,COc1ccc(C=NCCC2(O)CC(C)N(C)CC2C)cc1 (stereo not drawn),-0.427 (inactive)
9,Cc1ccc(C(C)C)c(OCCNc2nc3c(c(=O)n(C)c(=O)n3C)n2C)c1,-0.422 (inactive)
10,CCOC(=O)CCc1c(C)c(C#N)c2nc3ccccc3n2c1-n1ccnc1C,-0.457 (inactive)
11,C=CCSc1nc(C)c(CC=C)c(=O)[nH]1,-0.472 (inactive)
12,CC1C[C@@]2(NC(=O)NC2=O)C(C)CN1C (stereo partly drawn),-0.499 (inactive)
13,Cc1nnc(C)n1/N=C/c1cc(Br)cc(Br)c1O,-0.368 (inactive)
14,Clc1ccc2[nH]c3c(NCCN4CCOCC4)ncnc3c2c1,-0.503 (inactive)
15,Cc1cc(C)n(CC(=O)N2c3ccccc3Sc3ccccc32)n1,-0.508 (inactive)
16,Cn1c(NCC(O)c2ccccc2)nc2c1c(=O)n(Cc1ccc(Cl)c(Cl)c1)c(=O)n2C (stereo not drawn),-0.518 (inactive)
17,COc1ccccc1-c1nn2c(-c3ccco3)nnc2s1,-0.42 (inactive)
18,CCCCNC(=O)c1c(N)n(/N=C/c2cccnc2)c2nc3ccccc3nc12,-0.456 (inactive)
19,CCOc1ccc(C2C(C(=O)c3ccc(C)o3)=C(O)C(=O)N2CCCN(CC)CC)cc1 (stereo not drawn),-0.509 (inactive)

# Molecular target: Voltage-gated potassium channel subunit beta-2 (Rattus norvegicus) (UniProt P62483)
# Assay: KvBeta positive modulators, primary screen, biochemical, NADPH fluorescence (AID 623);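 note: fluorescence intensity change per second fitted from 20 to 320 s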
# Settings: Recombinant KvBeta, NADPH fluorescence decrease slope, 10 min; at 10 µM; active compounds read low
row,Structure (SMILES),NADPH fluorescence slope
1,O=C(c1ccc(=O)oc1)N1CCN(c2ccc(F)cc2)CC1,-4.3e-05 (inactive)
2,CC(C)(C)C1=Nn2c(nnc2-c2ccco2)SC1,-0.000133 (inactive)
3,COc1cc(OC)cc(C(=O)N2CCC(N3CCCCCC3)CC2)c1,-2.1e-05 (inactive)
4,COc1cc(=O)n2c(-c3ccccc3)csc2n1,-0.000258 (inactive)
5,COc1ccccc1OCC(=O)Nc1ccc(S(=O)(=O)Nc2cc(C)nc(C)n2)cc1,1.9e-05 (inactive)
6,COCCCNC(=O)c1c(N)n(/N=C/c2cccs2)c2nc3ccccc3nc12,-5.1e-05 (inactive)
7,CCOC(=O)CNS(=O)(=O)c1cc(-c2nn(C)c(=O)c3ccccc23)ccc1C,-1.9e-05 (inactive)
8,N#CC1=C(SCc2ccccc2)NC2=C(C(=O)CCC2)C1c1ccc2c(c1)OCO2 (stereo not drawn),-5.3e-05 (inactive)
9,CCOC(=O)c1[nH]c2cc3c(cc2c1NC(=O)CN1CCc2ccccc2C1)OCO3,-1e-07 (inactive)
10,CCOC(=O)c1ccc(NC(=O)CCC(CC)C(=O)O)cc1 (stereo not drawn),-9.3e-06 (inactive)
11,CCOC(=O)CSc1nc2ccccc2c(=O)n1C,-3.8e-05 (inactive)
12,CC(O)Cn1ccccc1=N (stereo not drawn),7.7e-06 (inactive)
13,CC1CN(C2CCN(S(=O)(=O)Cc3ccccc3)CC2)CC(C)O1 (stereo not drawn),-1.6e-05 (inactive)
14,CN1CCN(c2ncnc3c2[nH]c2ccc(F)cc23)CC1,-8e-05 (inactive)
15,COc1cc(-c2nn3c(C4CCCCC4)nnc3s2)cc(OC)c1OC,-0.000183 (inactive)
16,O=C1OC(Nc2ccc(Br)cn2)c2ccccc21 (stereo not drawn),-1.7e-06 (inactive)
17,Cc1nnc2n(Cc3ccccc3)c(=O)c3c4c(sc3n12)CN(Cc1ccccc1)CC4,-5e-05 (inactive)
18,O=C(O)C(Cc1c[nH]c2ccccc12)NS(=O)(=O)c1cccc2nsnc12 (stereo not drawn),-5.5e-05 (inactive)
19,Cc1ccc(C(=O)C2=C(O)C(=O)N(c3ncccn3)C2c2ccc(Cl)cc2)o1 (stereo not drawn),-1.3e-05 (inactive)
20,CC(=O)C1(C)OC(N)=C(C#N)C(c2ccccc2)C1(C#N)C#N (stereo not drawn),2.9e-06 (inactive)

row,Structure (SMILES),NADPH fluorescence slope
1,CCCCOc1ccccc1/C=c1/sc2nc(-c3oc4ccccc4c3C)nn2c1=O,-1e-05 (inactive)
2,CCCOc1ccc(/C(O)=C2/C(=O)C(=O)N(CCN(C)C)C2c2ccncc2)cc1 (stereo not drawn),-6.3e-05 (inactive)
3,Cc1onc(-c2ccccc2Cl)c1C(=O)N1CCN(c2nc3ccccc3s2)CC1,-0.000136 (inactive)
4,COc1ccc2oc(=O)c(-c3nc(C)cs3)cc2c1,-3.5e-05 (inactive)
5,CCOC(=O)CSc1nc(NC#N)nc(N(CC)CC)n1,-9.5e-05 (inactive)
6,CCOc1ccc(/C(O)=C2/C(=O)C(=O)N(CCN(C)C)C2c2ccccc2)cc1Cl (stereo not drawn),-5.4e-05 (inactive)
7,CCCCOC(=O)Nc1ccc(S(=O)(=O)Nc2nc(C)cc(C)n2)cc1,-1.7e-05 (inactive)
8,COc1ccc(C=NCCC2(O)CC(C)N(C)CC2C)cc1 (stereo not drawn),-6e-05 (inactive)
9,Cc1ccc(C(C)C)c(OCCNc2nc3c(c(=O)n(C)c(=O)n3C)n2C)c1,-5.2e-05 (inactive)
10,CCOC(=O)CCc1c(C)c(C#N)c2nc3ccccc3n2c1-n1ccnc1C,-3.9e-05 (inactive)
11,C=CCSc1nc(C)c(CC=C)c(=O)[nH]1,-1.2e-06 (inactive)
12,CC1C[C@@]2(NC(=O)NC2=O)C(C)CN1C (stereo partly drawn),-0.000117 (inactive)
13,Cc1nnc(C)n1/N=C/c1cc(Br)cc(Br)c1O,-0.000109 (inactive)
14,Clc1ccc2[nH]c3c(NCCN4CCOCC4)ncnc3c2c1,-3.9e-05 (inactive)
15,Cc1cc(C)n(CC(=O)N2c3ccccc3Sc3ccccc32)n1,-4.4e-05 (inactive)
16,Cn1c(NCC(O)c2ccccc2)nc2c1c(=O)n(Cc1ccc(Cl)c(Cl)c1)c(=O)n2C (stereo not drawn),-3.6e-05 (inactive)
17,COc1ccccc1-c1nn2c(-c3ccco3)nnc2s1,-8.7e-05 (inactive)
18,CCCCNC(=O)c1c(N)n(/N=C/c2cccnc2)c2nc3ccccc3nc12,5.4e-07 (inactive)
19,CCOc1ccc(C2C(C(=O)c3ccc(C)o3)=C(O)C(=O)N2CCCN(CC)CC)cc1 (stereo not drawn),-3.9e-05 (inactive)
